Assay results taken from PubChem BioAssay (Tox21).
Values without a mark were called inactive. The source made the active and inactive calls. The call rests on the fitted dose curve; in most records, active means well fitted curve in the direction sought with a large enough effect in the repeat runs; inconclusive means weak or mixed curves; inactive means flat fitted curve, though single readings scatter.

Assay: qHTS assay to test for compound auto fluorescence at 590 nm (red) in HEK293 cells (AID 720679)
Conditions: red autofluorescence 540/590 nm; series mostly up to 91.3 µM
Text: National Center for Advancing Translational Sciences [NCATS]
NIH Chemical Genomics Center [NCGC]
U.S. Environmental Protection Agency [EPA]
National Institutes of Environmental Health Sciences [NIEHS]
National Toxicology Program [NTP]
U.S. Food and Drug Administration [FDA]
Compound auto fluorescence often interferes with screening of the compound library against various biological targets and signaling pathways. Some of these compounds may have fluorophoric properties. Such properties may interfere with the assay outputs resulting in false positives and/or negatives. To decrease such complications and ensure the compound activities are relevant in terms of biological response, the Tox21 10K compound library was screened for auto fluorescence.
From the fluorophores used as reporter signals in our screening assays, the auto fluorescence equivalencies of compounds against three fluorophores have been evaluated: Triamterene, Fluorescein and Rose Bengal sodium for blue, green and red fluorescence, respectively. The fluorescence intensities were measured using Excitation/Emission wavelengths at 405/460nm, 485/535nm and 540/590nm for blue, green and red labels, respectively. This assay includes the red fluorescence data.
Tox21 Assay Protocol Summary:
2,000 HEK293 cells in 5 uL of culture medium containing 10% dialyzed FBS per well were dispensed into black wall/clear bottom 1536-well plates using a Multidrop Combi Dispenser (Thermo Scientific). The assay plates were incubated for 4-5 hr at 37C to allow cell attachment to the well bottom, followed by the transfer of 23 nL compound or DMSO vehicle by a pintool work station (Kalypsys, San Diego, CA). After the assay plates were incubated overnight at 37C and 5% CO2, fluorescence intensities in the assay plates were measured by an Envision (PerkinElmer, Shelton, CT) plate reader using three labels for measuring blue, green and red fluorescence at […] 460, 535 and 590nm respectively.
On the % scale 0 is the no-effect control and ±100 the full control effect.

SMILES | fluorescence, % of fluorescent control | outcome
NCCc1ccn[nH]1 | 0.131% [at 18.6 µM] | 
CC(=O)/C=C/c1ccco1 |  | inactive
O=C(COCCOCCOCC(=O)Nc1c(I)cc(I)c(C(=O)O)c1I)Nc1c(I)cc(I)c(C(=O)O)c1I |  | inactive
CCCCC(CC)C(=O)OC(C)C (stereo not given) |  | inactive
O=C(O)CCNC(=O)c1ccccc1 |  | inactive
CC(C)SCc1ccco1 |  | inactive
C=CC(C)(O)CC/C=C(\C)CC (stereo not given) |  | inactive
COc1ccc(OC)c(NC(=O)CC(C)=O)c1 |  | inactive
Cc1oc(=O)oc1CN1CCN(c2cc3c(cc2F)c(=O)c(C(=O)O)c2n3C(C)S2)CC1 (stereo not given) |  | inactive
CN[C@@H]1[C@@H](O)[C@@H](O[C@@H]2[C@H](O)[C@H](O[C@H]3OC(CN)=CC[C@H]3N)[C@@H](N)C[C@H]2N)OCC1(C)O (stereo not given in full) |  | inactive
O=C1OC(=O)c2cc(Oc3ccc4c(c3)C(=O)OC4=O)ccc21 |  | inactive
FC(F)(F)/C(=N\OCC1OCCO1)c1ccc(Cl)cc1 |  | inactive
Cc1cccc(C(=O)O)c1[N+](=O)[O-] |  | inactive
O=C(Nc1cccc(C2=NCCN2)c1)Nc1cccc(C2=NCCN2)c1 |  | inactive
Nc1cc(C(=O)O)ccc1Cl |  | inactive
C=C[Si](C)(C)O[Si](C)(C)C=C |  | inactive
COC(/C=C(\C)CCC=C(C)C)OC |  | inactive
CCCCC(CC)COC(=O)c1ccccc1 (stereo not given) |  | inactive
O=S(=O)(O)CCO |  | inactive
C[Si]1(C)N[Si](C)(C)N[Si](C)(C)N1 |  | inactive

SMILES | fluorescence, % of fluorescent control | outcome
O=CN1CCOCC1 |  | inactive
NS(=O)(=O)c1ccccc1OC(F)(F)F |  | inactive
CC(C)=CC(C)(C)C |  | inactive
CO/N=C(/C(=O)N[C@@H]1C(=O)N2C(C(=O)O)=C(Cn3nnc(C)n3)CS[C@H]12)c1csc(N)n1 |  | inactive
CCCCC/C=C/CC(=O)OC |  | inactive
CC(CC(=O)O)CC(C)(C)C (stereo not given) |  | inactive
O=C(O)C(=O)Nc1cccc(-c2nn[nH]n2)c1 |  | inactive
CC(=O)N(CC(O)CO)c1c(I)c(C(=O)NCC(O)CO)c(I)c(C(=O)NCC(O)CO)c1I (stereo not given) |  | inactive
Cc1nc([N+](=O)[O-])cn1-c1ccc([N+](=O)[O-])cc1 |  | inactive
C=CCOCC(O)CCl (stereo not given) |  | inactive
CCCCCC1CCCC(=O)O1 (stereo not given) |  | inactive
NS(=O)(=O)c1cc2c(cc1Cl)NC(C(Cl)Cl)NS2(=O)=O (stereo not given) | -0.0605% [at 18.6 µM] | 
O=C(O)/C=C/c1ccccc1 |  | inactive
Oc1ccccc1Cc1ccccc1O |  | inactive
COC(OC)C(C)c1ccccc1 (stereo not given) |  | inactive
CCC(C)N (stereo not given) |  | inactive
Nc1ccc(S(=O)(=O)Nc2ccccn2)cc1 | 0.278% [at 18.6 µM] | 
C[N+](C)(C)CC(O)CCl (stereo not given) |  | inactive
COc1cccc2sc(N)nc12 |  | inactive
O=P(O)(O)OCC(O)CO (stereo not given) |  | inactive
